Screening results deposited in PubChem by National Center for Advancing Translational Sciences (NCATS).
GLP1R ag = qHTS of GLP-1 Receptor Agonists; HEK293 GLP-1R CRE-luciferase, luminescence, 4-6 h; cells express a hypersensitive GLP-1R form; Potency, µM (doses to about 45.6 µM), for the others: top-dose activation, hits mostly activators; hit rate 0.007% among 380,000; further: potency means the concentration at half of the fitted maximal effect; % of control where 0% means no effect
Target sequence (P43220 whole entry, looked up): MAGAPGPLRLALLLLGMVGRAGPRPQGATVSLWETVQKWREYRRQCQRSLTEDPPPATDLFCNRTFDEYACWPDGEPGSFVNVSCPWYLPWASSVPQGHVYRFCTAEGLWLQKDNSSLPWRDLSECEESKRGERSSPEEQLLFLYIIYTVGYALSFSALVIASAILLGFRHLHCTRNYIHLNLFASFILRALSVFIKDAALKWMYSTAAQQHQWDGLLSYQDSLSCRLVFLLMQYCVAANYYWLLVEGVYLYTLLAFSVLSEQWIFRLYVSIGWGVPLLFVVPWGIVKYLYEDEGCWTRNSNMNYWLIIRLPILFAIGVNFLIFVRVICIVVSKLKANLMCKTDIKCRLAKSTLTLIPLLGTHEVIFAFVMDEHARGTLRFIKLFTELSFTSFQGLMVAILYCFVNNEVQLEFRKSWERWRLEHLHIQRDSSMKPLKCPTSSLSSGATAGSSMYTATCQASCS
p53 reactivation = qHTS assay for re-activators of p53 using a Luc reporter; H1299 p53-A138V BP100-luciferase reporter, luminescence, 24 h; Potency, µM (titrated, usually from 92.2 µM), for inactives: at the highest dose activity change, positive = activation, usual class: activators; hit rate 0.063% among 320,000; further: potency means the concentration at half of the fitted maximal effect; % of control where 0% means no effect; nearly all actives have a fitted effect of over 45% in size
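p53-null H1299 cells stably carrying temperature-sensitive p53-A138V and a BP100-luciferase reporter were pinned with compounds (4-point, 1:5 series) and held 24 hrs at 37 deg C. Luminescence was read 10 min after detection reagent.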
HEK293 tox = qHTS of GLP-1 Receptor Inverse Agonists: Cytotox Screen | AID 624418, 2012 | HEK293 cAMP-luciferase reporter cells, luminescence, 24 h | hit rate 0.13% among 410,000 | Potency, µM (highest dose often 38.3 µM), for inactives: at the highest dose activity change, negative = inhibition, usual class: inhibitors;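 further: loss of luciferase light is scored as toxicity; potency means the concentration at half of the fitted maximal effect; on the % scale 0 is the no-effect control and ±100 the full control effect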
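A 23 nL compound transfer followed 12 hours of cell culture at 37 deg C; exposure then lasted 24 hr. Luciferase assay detection reagent was dispensed and plates read for luminescence after a 12 min room-temperature wait.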
LDHA inh = qHTS assay for inhibitors of human lactate dehydrogenase; activity change, % (values are at about 110 or 230 µM); hit rate 0.15% among 480,000; L-lactate dehydrogenase A chain (Homo sapiens), P00338; AID 1347041, 2019; purified LDHA, NADH/diaphorase-resazurin fluorescence; stronger effect = lower value; in the data active means activity change below about -30%; inconclusive means mostly about -25% to -30%;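 further: plate controls were DMSO wells for no effect and wells without enzyme for full effect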
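Human LDH5 at 2 nM final in Tris HCl pH 7.4 with 0.06 mM NADH and 0.2 mM pyruvate, reacted 5 minutes at room temperature. Remaining NADH coupled via diaphorase/resazurin; resorufin fluorescence read at 0 and 20 minutes, normalized to enzyme-free and DMSO wells.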
GLP1R inv ag = qHTS of GLP-1 Receptor Inverse Agonists (Inhibition Mode); Glucagon-like peptide 1 receptor (Homo sapiens), P43220; HEK293 GLP-1R CRE-luciferase, luminescence, 24 h; GLP-1R form is constitutively active; Potency, µM (series often up to 38.3 µM), for inactives: at the top dose activity change, negative = inhibition, most hits filed as inhibitors; hit rate 1.6% among 410,000; AID 624417, 2012; further: potency means the concentration at half of the fitted maximal effect; on the % scale 0 is the no-effect control and ±100 the full control effect; nearly all actives have a fitted effect of over 55% in size
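HEK293 cells stably co-expressing constitutively active GLP-1R and a cAMP-responsive luciferase reporter were seeded in DMEM with 10% Nu serum, given compounds after 12 h, and incubated 24 h at 37 deg C. Luminescence was then read.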
ClpP mod = qHTS Assay for Activators of ClpP. ATP-dependent Clp protease proteolytic subunit (Bacillus subtilis (strain 168)), P80244. purified B. subtilis ClpP, FRET peptide cleavage, 20 min. Potency, µM (series often up to 57.5 µM), inactives show top-dose activity change, negative = active. hit rate 1.9% among 340,000; active means well fitted falling curve with a large enough effect; inconclusive means small, poorly fitted or top-dose-only effect; inactive means no such curve, though single readings can be large or run the other way; further: potency means the concentration at half of the fitted maximal effect; the source files actives as falling curves though it sought activators and does not explain the sign; nearly all actives have a fitted effect of over 65% in size
Target sequence (P80244 whole entry, looked up): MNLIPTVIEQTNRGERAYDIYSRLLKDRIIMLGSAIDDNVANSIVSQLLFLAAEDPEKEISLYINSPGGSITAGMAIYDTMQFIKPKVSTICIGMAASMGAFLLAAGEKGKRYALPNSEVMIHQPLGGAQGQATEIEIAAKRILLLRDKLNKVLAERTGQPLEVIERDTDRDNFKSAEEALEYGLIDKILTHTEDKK
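FRET quenching reversal measured ClpP activation: 10 microg/mL B. subtilis ClpP at pH 8 with the FRET-FV decapeptide, read at 430 nm after 320 nm excitation. The 20-min minus 0-min signal was scaled between DMSO/no-enzyme wells and ADEP (5.8 microM final).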
Starred values were filed as active, the others as inactive; ? = inconclusive; / = not tested or not shown. Compounds with a hit are over-represented: about 2.9% of the library has one in this group of screens. Unless noted, the call rests on the fitted dose curve; in most records, active means well fitted curve in the direction sought with a large enough effect; inconclusive means small, poorly fitted or top-dose-only effect, or another doubt; inactive means no such curve, though single readings can be large; an effect the other way counts as inactive or inconclusive.

SMILES	GLP1R ag	p53 reactivation	HEK293 tox	LDHA inh	GLP1R inv ag	ClpP mod
COc1cc(/C=C(\C#N)C(=O)c2ccc(O)c(O)c2)cc(I)c1O	-4%	3%	-7%	-44*	37%	-3%
Cc1nc(N2CCCC2)ncc1C(=O)NCc1ccc(F)cc1	/	/	-8%	-5	6%	-11%
Cn1c(Oc2ccc(Cl)cc2)c(C=O)c2ccccc21	-2%	9%	5%	-1	?	-10%
CC1CCCCN1C(=S)NC(=O)c1ccccc1 (centres undefined)	4%	-1%	11µM*	-6	?	-1%
CC(C)N1CCC(Nc2nc(-c3cccs3)nc3ccccc23)CC1	/	/	/	3	/	/
CCOC(=O)CN(c1ccccn1)S(=O)(=O)c1ccccc1	-8%	-2%	4%	-4	1%	32µM*
CCCCN(CC)CCCNC(=O)c1cc2c(=O)n(CC)c3ccccc3c2s1	7%	3%	38%	3	2.8µM*	/
Cc1cc(NS(=O)(=O)c2ccc(NC(=O)C(C)Oc3ccc4c(C)cc(=O)oc4c3)cc2)no1 (centres undefined)	-3%	-10%	-8%	-8	12%	25µM*
CCOC(=O)c1cc(C#N)c(N2CCNCC2)nc1C(F)(F)F	10%	4%	0%	1	3%	/
CCOc1ccc(S(=O)(=O)NCCc2cn3ccccc3n2)cc1	-3%	5%	-3%	-7	7%	22µM*
O=C(O)c1ccccc1-c1c2ccc(=O)cc-2oc2cc(O)ccc12	13%	/	/	/	/	/
O=C(c1noc2c1CCCC2)N1CCc2c([nH]c3ccccc23)C1c1ccccn1 (centres undefined)	11%	1%	3%	2	-19%	/
COc1ccc(-n2nc3c(N4CCCC(C(=O)NCCc5ccccc5C)C4)nnc(C)c3c2C)cc1 (centres undefined)	/	/	-29%	4	5%	4%
CCOC(=O)c1ccc(N2C(=O)C(O)(C(F)(F)F)C3=C2CC(C)(C)CC3=O)cc1 (centres undefined)	/	/	/	-8	/	/
CCCn1c2c(c(=N)c3c1CCC3)CCC2	-4%	-1%	-12%	-13	-10%	0%
O=C(Nc1ccccc1)Nc1cc(OCC(F)(F)F)cc(OCC(F)(F)F)c1	0%	-10%	5.6µM*	-4	2.8µM*	/
O=C(Nc1ccc(Cl)cc1)NC1CCCCC1Cc1ccco1 (centres undefined)	-13%	-1%	-30%	-1	10µM*	0%
CC1CCN(C(=O)c2cc3c(ccc4ccccc43)o2)CC1	-1%	?	25%	2	10µM*	-1%
CCCc1cc(=O)n2[nH]c(-c3ccc(C)cc3)cc2n1	-5%	?	-7%	-5	-19%	14µM*
CCN1CCN(Cc2ccc(NC(=O)Nc3ccccc3)cc2)CC1	-8%	?	0%	3	?	0%
O=C(O)Cn1c(-c2ccccn2)nc2ccccc21	-3%	/	-6%	0	27%	4%
CCCn1c(COc2ccccc2OC)nc2ccccc21	-11%	/	-14%	-2	10µM*	/
CCc1ccc(CNCc2c(C(=O)O)c(C)n(Cc3c(F)cccc3Cl)c2C)cc1	/	/	-6%	-1	-8%	-1%
CCCC(=O)Oc1c(S(=O)(=O)c2ccc(C)cc2)c(C)nn1C(C)(C)C	-2%	1%	?	1	5.6µM*	0%
CC(O)CN(C)CC/C=C1/c2ccccc2CSc2ccccc21 (centres undefined)	-2%	-7%	0%	-8	?	2%
SMILES	GLP1R ag	p53 reactivation	HEK293 tox	LDHA inh	GLP1R inv ag	ClpP mod
Cc1ccc2cc(-c3noc(C(C)(C)C)n3)c(=O)[nH]c2c1	4%	19%	-1%	-4	9%	28µM*
CCOc1ccc(Cl)cc1S(=O)(=O)NCCO	/	/	/	-2	/	/
CC(C)(c1ccc(O)c([N+](=O)[O-])c1)c1ccc(O)c([N+](=O)[O-])c1	8%	/	-33%	6	-42%	/
NC(=O)C1(Nc2ccc(-c3ccc(Br)cc3)cc2)CCCC1	1%	/	-9%	-1	?	-5%
Cc1ccc(-c2nc(CS(=O)(=O)CC(=O)N3CCCCCC3)c(C)o2)cc1	3%	3%	-11%	-5	10µM*	-13%
O=C(COc1ccc(Cl)cc1)NNC(=O)c1ccccn1	-1%	2%	0%	2	-26%	1%
COCCn1cc(C(=O)NCCCN2CCC(C)CC2)c2c3ccccc3n(C)c2c1=O	-5%	-6%	-19%	7	0%	32µM*
CCOC(=O)C1Nc2ccc(OC(F)(F)F)cc2C2C=CCC12 (centres undefined)	-2%	/	3%	32	5%	-4%
CCCOc1ccc2c(c1)C(=NN=C(N)N)c1cc(OCCC)ccc1-2	5%	-17%	?	-2	1.8µM*	/
O=C(Nc1ccc(-c2nc3ccccc3o2)cc1)C1CCCO1 (centres undefined)	-17%	/	2%	0	-5%	16µM*
Cc1ccc(-c2onc(C)c2C)cc1S(=O)(=O)N1c2ccccc2CC1C (centres undefined)	/	/	12%	1	10µM*	1%
CC(C)NC(=O)C1(C)CCCN1Cc1csc2ccccc12 (centres undefined)	15%	/	6%	-3	-25%	0%
Cc1ccc(NCc2nc3ccccc3n2C)cc1	-15%	/	13%	2	?	14µM*
CN(CC(=O)Nc1ccc(Cl)cc1)C(=O)CCc1nc2sc3c(c2c(=O)[nH]1)CCCC3	-5%	15%	5%	-10	-20%	32µM*
CN(C)c1ccc(-c2ccnc3c2CC(C)(C(=O)NCc2cccs2)O3)cc1 (centres undefined)	-1%	/	?	2	?	4%
CC(=O)OCCn1c(C)[n+](CCOC(C)=O)c2cc(Cl)c(Cl)cc21	5%	2%	6%	-16	4%	/
O=c1c2cc(F)ccc2sn1-c1ccccc1Cl	14%	/	-1%	-43*	?	-2%
Cc1ccc(NCC(=O)N/N=C/c2c[nH]c3ccccc23)cc1	-3%	1%	15%	3	?	/
Cc1nnc(SCC(=O)NC2CCS(=O)(=O)C2)n1-c1ccccc1 (centres undefined)	0%	0%	1%	-2	-2%	/
